Source: PubChem BioAssay (NCI)
This is part of a sample that, as a whole, favours compounds with a hit. Of some 83,000 tested, about 20% had one in any assay.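 Plates (96-well) were seeded with cells, treated with compound at one concentration, and incubated for 48 hours before percent growth was determined.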 Values without a mark were called inactive. Activity calls are given as the source filed them. How the source made its calls: active means growth percent below 10; inactive means the rest.

System: OVCAR-4 ovarian
Assay: NCI-60 one-dose screen, 48 h (100 = growth as untreated, 0 = no growth, -100 = all killed)
Settings: 10 µM unless noted

With `OC1(c2ccccc2)c2ccccc2N(c2ccccc2)c2ccc(Cl)cc21` (stereo not given) the growth was -82.8% (active).
For `O=c1c2ccccc2n(C[C@H]2CO2)c2ccccc12`, the growth was 7.68% (active).

Going from `O=C(Cc1ccc(/C=C/C(=O)c2ncc[nH]2)cc1)Nc1cc(F)c(F)c(F)c1` to `O=S(=O)(Nc1ccc2ccccc2c1)c1ccc(-c2cnc(C3CC3)o2)cc1`, the growth falls from 72.7% to 70.4%.

`C/C(=N\Nc1ccccc1)c1ccc(NC2=CC(=O)c3ccccc3C2=O)cc1` gave a growth of 43%.

System: SK-OV-3 ovarian
Assay: as above
Settings: 10 µM unless noted

First: C=CN(C(=O)N1CCN(c2cc3c(cc2F)c(=O)c(C(=O)O)cn3C2CC2)CC1)c1nc(-c2ccccc2)cs1
Second: O=C(/C=C/c1ccccc1)c1ccc(-n2cc(CN3CCN(c4cc5c(cc4F)c(=O)c(C(=O)O)cn5C4CC4)CC3)nn2)cc1
The growth of the first is higher: 87.8% for the first, 80% for the second.

First: CNCCCNc1nc2ccccc2c2c(=O)c3cc(Cl)ccc3sc12
Second: CCN(CC)CCn1c2ccc(OC)cc2c2sc3cc(O)ccc3c(=O)c21
The growth of the first is higher: 84.4% for the first, 52.3% for the second.

Compared with `CCOC(=O)C1=C(CCl)N(C)C(=O)NC1c1ccc2c(c1)OCO2` (stereo not given), `CC(O)CNC(Cc1ccccc1)c1ccc2c(c1)OCO2` (stereo not given) is lower in growth: 93.7% for the first, 66.2% for the second.

Compared with `Cn1cc(-c2nonc2-c2c[nH]c3ccccc23)c2cc(Br)ccc21`, `CSc1ccc2c3c(n(CCCn4ccnc4)c(=O)c2c1)-c1ccccc1C3=O` is higher in growth: 49.8% for the first, 50.9% for the second.

First: COc1cc2c3c(c4c5ccccc5[nH]c4c2c(OC)c1OC)C(=O)N(CCN1CCCCC1)C3=O
Second: CC/C(=C(/c1ccc(O)cc1)c1ccc(OCCN2CCCCC2)cc1)c1ccc(OC)cc1
The growth of the first is lower: 54.7% for the first, 99.3% for the second.

Going from `COC(=O)/C(CCC=C(C)C)=C1\[C@@H](OC(C)=O)C[C@@]2(C)[C@H]1C/C(=N/O)[C@H]1[C@@]3(C)CC/C(=N\O)[C@@H](C)[C@@H]3CC[C@@]12C` to `CC1(C)CC[C@]2(CO)CC[C@]3(C)[C@](O)([C@H](O)C[C@@H]4[C@@]5(C)CCCNC(C)(C)[C@@H]5CC[C@]43C)[C@@H]2C1`, the growth falls from 107% to 98.2%.

First: Cc1[nH]n(-c2cccc(Cl)c2)c(=O)c1/C=C1\C=c2ccccc2=CC1=O
Second: O=c1oc2ccccc2cc1-c1nn(-c2ccccc2)cc1-c1nn[nH]n1
The growth of the first is lower: 15.3% for the first, 99.8% for the second.

Compared with `C=C1C(=O)O[C@H]2[C@H]1CC/C(COC(=O)NCc1ccc(Cn3c(=O)sn(-c4ccc(I)cc4)c3=O)cc1)=C\CC[C@@]1(C)O[C@@H]21`, `C=C1C(=O)O[C@H]2[C@H]1CC/C(COC(=O)NCc1ccc(Cn3c(=O)sn(-c4ccccc4)c3=O)cc1)=C\CC[C@@]1(C)O[C@@H]21` is higher in growth: 100% for the first, 134% for the second.

First: CS(=O)(=O)Nc1cc(-c2ccc3ncnc(Nc4ccc5c(cnn5Cc5ccncc5)c4)c3c2)cnc1Cl
Second: Cc1cc(NCCCNc2ccnc3cc(Cl)ccc23)nc(Nc2ccc(C(=O)N3CCCCC3)cc2)n1
The growth of the first is lower: 54.9% for the first, 96.8% for the second.

First: Nc1ncccc1O
Second: S=c1ccnc[nH]1
The growth of the first is lower: 107% for the first, 113% for the second.

First: CN(C)CCC(=O)C1CC1
Second: O=C(O)c1cn(C2CC2)c2cc(N3CCN(C(=O)N4CCOCC4)CC3)c(F)cc2c1=O
The growth of the first is higher: 110% for the first, 100% for the second.

First: CCCc1cc(=O)oc2c(C(=O)CC(C)C)c(O)c(CC=C(C)C)c(O)c12
Second: O=C(NCCN1CCOCC1)OCc1ccc2c(Cl)cc(Cl)c(O)c2n1
The growth of the first is lower: 23.3% for the first, 91.8% for the second.

First: COc1ccc(-c2cc(C(=O)N3N=C(c4ccc(N)cc4)CC3c3ccc(Cl)cc3)c3ccccc3n2)cc1 (stereo not given)
Second: C/C(Cc1ccc(Cl)cc1)=C(\c1ccc(OCCN2CCCCCC2)cc1)c1ccc(OC(=O)c2ccccc2)cc1
The growth of the first is lower: 21.6% for the first, 86.9% for the second.

Compared with `COc1cc(/C=C/c2cn[nH]c2-c2ccc(C)cc2)cc(OC)c1OC`, `O=C(Cc1ccc(/C=C/C(=O)c2ncc[nH]2)cc1)Nc1cc(F)c(F)c(F)c1` is higher in growth: 16.2% for the first, 103% for the second.

Going from `CN1CCOCCN(C)Cc2ccc3ccc(cc3c2)CN(C)CCOCCN(C)Cc2ccc3ccc(cc3c2)C1` to `O=S(=O)(Nc1ccc2ccccc2c1)c1ccc(-c2cnc(C3CC3)o2)cc1`, the growth falls from 146% to 32.7%.

Going from `c1ccc2cc(Cn3cc(CSc4nc5ccccc5s4)nn3)ccc2c1` to `O=C(Nc1cccnc1Nc1ccccc1)c1cn(Cc2cccc(Oc3ccccc3)c2)nn1`, the growth falls from 93.3% to 77.1%.

First: Clc1cccc(C2Cc3cnccc3-c3[nH]c4ccncc4c32)c1 (stereo not given)
Second: C/C(=N\Nc1ccccc1)c1ccc(NC2=CC(=O)c3ccccc3C2=O)cc1
The growth of the first is lower: 50.9% for the first, 65.3% for the second.

In the case of `O=C(NCCCCCCNC(=O)OCc1ccc2c(Cl)cc(Cl)c(O)c2n1)OCc1ccc2c(Cl)cc(Cl)c(O)c2n1`, the growth is reported as 42.9%.

`COc1ccc(C2[C@@H](Cl)C(=O)N2c2cc(OC)c(OC)c(OC)c2)cc1Cl` (stereo not given in full) was tested, and the growth was -0.0611% (active).
For `COc1ccc2cc(C(=O)N3CCC([C@@H](C)C(=O)NCc4ccc5c(c4)OCO5)CC3)[nH]c2c1`, the growth was 1.39% [50 µM] (active).
With `COc1ccc(Nc2ncc(I)c(NCCCNC(=O)C3CCC3)n2)cc1` the growth was -3.33% (active).
With `OC1(c2ccccc2)c2ccccc2N(c2ccccc2)c2ccc(Cl)cc21` (stereo not given) the growth was -89.3% (active).
`O=c1c2ccccc2n(C[C@H]2CO2)c2ccccc12` was tested, and the growth was -13.5% (active).
